Screen size: about 5,500 compounds; about 2,000 (36%) were called active. Roughly 18% stayed inconclusive and do not appear here. The list shows a part of the results. Values without a mark were called inactive. Rule as the data show it: active = normalized growth mostly below about 0.91 (no sharp cut-off); inconclusive = no clear call, values can overlap the other calls; inactive = mostly above about 0.92.
Test: chemical genetic growth profiling, strain panel (AID 1159580);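 also: tested at 20 µM; growth read once vehicle control cultures reached saturation at 30 °C; 1 = growth at the plate median or of vehicle wells; lower values mean less growth of the strain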
Conditions: growth OD
[1] = S. cerevisiae deletion strains, locus YDL101C, strain DUN1, active compounds read low
[2] = S. cerevisiae deletion strains, locus YHR030C, strain SLT2, active compounds read low
[3] = S. cerevisiae deletion strains, locus YAL013W, strain DEP1, active compounds read low
[4] = S. cerevisiae deletion strains, locus YBR229C, strain ROT2, active compounds read low
[5] = S. cerevisiae deletion strains, locus YDL134C, strain PPH21, active compounds read low
[6] = S. cerevisiae deletion strains, locus YDR150W, strain NUM1, active compounds read low
[7] = S. cerevisiae deletion strains, locus YEL061C, strain CIN8, active compounds read low
[8] = S. cerevisiae deletion strains, locus YGR078C, strain PAC10, active compounds read low
[9] = S. cerevisiae deletion strains, locus YHR087W, strain rtc3, active compounds read low
[10] = S. cerevisiae deletion strains, locus YJL187C, strain SWE1, active compounds read low
[11] = S. cerevisiae deletion strains, locus YJR043C, strain POL32, active compounds read low
[12] = S. cerevisiae deletion strains, locus YJR075W, strain HOC1, active compounds read low
[13] = S. cerevisiae deletion strains, locus YKL190W, strain CNB1, active compounds read low
[14] = S. cerevisiae deletion strains, locus YLR039C, strain RIC1, active compounds read low
[15] = S. cerevisiae deletion strains, locus YLR058C, strain SHM2 (second series), active compounds read low
[16] = S. cerevisiae deletion strains, locus YLR085C, strain ARP6, active compounds read low
[17] = S. cerevisiae deletion strains, locus YLR262C, strain YPT6, active compounds read low
[18] = S. cerevisiae deletion strains, locus YML094W, strain GIM5, active compounds read low
[19] = S. cerevisiae deletion strains, locus YMR219W, strain ESC1, active compounds read low
[20] = S. cerevisiae deletion strains, locus YMR263W, strain SAP30, active compounds read low
[21] = S. cerevisiae deletion strains, locus YMR307W, strain GAS1, active compounds read low
[22] = S. cerevisiae deletion strains, locus YNL153C, strain GIM3, active compounds read low
[23] = S. cerevisiae deletion strains, locus YNL298W, strain CLA4 (second series), active compounds read low
[24] = S. cerevisiae deletion strains, locus YNL322C, strain KRE1, active compounds read low
[25] = S. cerevisiae deletion strains, locus YNR030W, strain Alg12, active compounds read low
[26] = S. cerevisiae deletion strains, locus YOL006C, strain TOP1, active compounds read low
[27] = S. cerevisiae deletion strains, locus YPL055C, strain LGE1, active compounds read low
[28] = S. cerevisiae deletion strains, locus YPL241C, strain CIN2, active compounds read low
[29] = S. cerevisiae deletion strains, locus YPR135W, strain CTF4, active compounds read low

With `Nc1ccccc1C(=O)N/N=C\c1cc(Br)ccc1O` the normalized growth (S. cerevisiae deletion strains, locus YAR019C, strain CDC15, active compounds read low) was 0.985, the normalized growth (S. cerevisiae deletion strains, locus YBL105C, strain PKC1, active compounds read low) was 0.984 and the normalized growth (S. cerevisiae deletion strains, locus YBR135W, strain CKS1, active compounds read low) was 0.981. It also gave a normalized growth (S. cerevisiae deletion strains, locus YBR136W, strain MEC1, active compounds read low) of 0.982, a normalized growth (S. cerevisiae deletion strains, locus YBR160W, strain CDC28, active compounds read low) of 0.989 and a normalized growth (S. cerevisiae deletion strains, locus YDL017W, strain CDC7, active compounds read low) of 0.98. For the same compound, the normalized growth (S. cerevisiae deletion strains, locus YDL028C, strain MPS1, active compounds read low) was 0.976, the normalized growth [1] was 0.984 and the normalized growth (S. cerevisiae deletion strains, locus YDL108W, strain KIN28, active compounds read low) was 0.982. The normalized growth (S. cerevisiae deletion strains, locus YDL132W, strain cdc53, active compounds read low) was 0.97, the normalized growth (S. cerevisiae deletion strains, locus YDL214C, strain PRR2, active compounds read low) was 0.972 and the normalized growth (S. cerevisiae deletion strains, locus YDR052C, strain DBF4, active compounds read low) was 0.99. It also gave a normalized growth (S. cerevisiae deletion strains, locus YDR054C, strain cdc34, active compounds read low) of 0.97, a normalized growth (S. cerevisiae deletion strains, locus YDR226W, strain ADK1, active compounds read low) of 0.96 and a normalized growth (S. cerevisiae deletion strains, locus YDR477W, strain SNF1, active compounds read low) of 0.961. The normalized growth (S. cerevisiae deletion strains, locus YER123W, strain YCK3, active compounds read low) was 0.877, the normalized growth (S. cerevisiae deletion strains, locus YER133W, strain GLC7, active compounds read low) was 0.979 and the normalized growth (S. cerevisiae deletion strains, locus YFL009W, strain cdc4, active compounds read low) was 0.965. For the same compound, the normalized growth (S. cerevisiae deletion strains, locus YFL029C, strain CAK1, active compounds read low) was 0.971, the normalized growth (S. cerevisiae deletion strains, locus YFR003C, strain YPI1, active compounds read low) was 0.974 and the normalized growth (S. cerevisiae deletion strains, locus YFR019W, strain FAB1, active compounds read low) was 0.985. For the same compound, the normalized growth (S. cerevisiae deletion strains, locus YFR028C, strain CDC14, active compounds read low) was 0.985, the normalized growth (S. cerevisiae deletion strains, locus YGR040W, strain KSS1, active compounds read low) was 0.982 and the normalized growth (S. cerevisiae deletion strains, locus YGR052W, strain FMP48, active compounds read low) was 0.925. The normalized growth (S. cerevisiae deletion strains, locus YGR092W, strain DBF2, active compounds read low) was 0.452 (active), the normalized growth [2] was 0.855 and the normalized growth (S. cerevisiae deletion strains, locus YHR079C, strain IRE1, active compounds read low) was 0.828. For the same compound, the normalized growth (S. cerevisiae deletion strains, locus YHR082C, strain KSP1, active compounds read low) was 1.02, the normalized growth (S. cerevisiae deletion strains, locus YHR205W, strain SCH9, active compounds read low) was 0.866 and the normalized growth (S. cerevisiae deletion strains, locus YIL147C, strain SLN1, active compounds read low) was 0.981. The normalized growth (S. cerevisiae deletion strains, locus YJL095W, strain BCK1, active compounds read low) was 0.798, the normalized growth (S. cerevisiae deletion strains, locus YJL128C, strain PBS2, active compounds read low) was 0.933 and the normalized growth (S. cerevisiae deletion strains, locus YJL157C, strain FAR1, active compounds read low) was 0.947. For the same compound, the normalized growth (S. cerevisiae deletion strains, locus YJR016C, strain ILV3, active compounds read low) was 0.976, the normalized growth (S. cerevisiae deletion strains, locus YJR066W, strain TOR1 (second series), active compounds read low) was 0.903 and the normalized growth (S. cerevisiae deletion strains, locus YJR066W, strain TOR1, active compounds read low) was 0.976. It also gave a normalized growth (S. cerevisiae deletion strains, locus YKL048C, strain ELM1, active compounds read low) of 0.928, a normalized growth (S. cerevisiae deletion strains, locus YKL067W, strain YNK1, active compounds read low) of 0.948 and a normalized growth (S. cerevisiae deletion strains, locus YKL101W, strain HSL1, active compounds read low) of 0.901. The normalized growth (S. cerevisiae deletion strains, locus YKL193C, strain SDS22, active compounds read low) was 0.976, the normalized growth (S. cerevisiae deletion strains, locus YKL203C, strain TOR2, active compounds read low) was 1.02 and the normalized growth (S. cerevisiae deletion strains, locus YLR113W, strain HOG1, active compounds read low) was 0.784 (active). For the same compound, the normalized growth (S. cerevisiae deletion strains, locus YLR133W, strain CKI1, active compounds read low) was 0.927, the normalized growth (S. cerevisiae deletion strains, locus YLR403W, strain SFP1, active compounds read low) was 0.88 and the normalized growth (S. cerevisiae deletion strains, locus YML070W, strain DAK1, active compounds read low) was 0.901. It also gave a normalized growth (S. cerevisiae deletion strains, locus YMR001C, strain CDC5, active compounds read low) of 0.986, a normalized growth (S. cerevisiae deletion strains, locus YMR205C, strain PFK2 (second series), active compounds read low) of 0.939 and a normalized growth (S. cerevisiae deletion strains, locus YMR277W, strain FCP1, active compounds read low) of 0.976. The normalized growth (S. cerevisiae deletion strains, locus YNL006W, strain LST8, active compounds read low) was 0.995, the normalized growth (S. cerevisiae deletion strains, locus YNL020C, strain ARK1, active compounds read low) was 0.929 and the normalized growth (S. cerevisiae deletion strains, locus YNL161W, strain CBK1, active compounds read low) was 0.979. The normalized growth (S. cerevisiae deletion strains, locus YNL183C, strain NPR1, active compounds read low) was 0.958, the normalized growth (S. cerevisiae deletion strains, locus YNL207W, strain RIO2, active compounds read low) was 0.979 and the normalized growth (S. cerevisiae deletion strains, locus YNL222W, strain SSU72, active compounds read low) was 0.981. It also gave a normalized growth (S. cerevisiae deletion strains, locus YNL307C, strain MCK1 (second series), active compounds read low) of 0.871, a normalized growth (S. cerevisiae deletion strains, locus YOL078W, strain AVO1, active compounds read low) of 0.984 and a normalized growth (S. cerevisiae deletion strains, locus YOL136C, strain PFK27, active compounds read low) of 0.898. It also gave a normalized growth (S. cerevisiae deletion strains, locus YOR061W, strain CKA2, active compounds read low) of 0.922, a normalized growth (S. cerevisiae deletion strains, locus YOR119C, strain RIO1, active compounds read low) of 1.08 and a normalized growth (S. cerevisiae deletion strains, locus YOR231W, strain MKK1, active compounds read low) of 0.871. The normalized growth (S. cerevisiae deletion strains, locus YOR329C, strain SCD5, active compounds read low) was 0.98, the normalized growth (S. cerevisiae deletion strains, locus YPL031C, strain PHO85, active compounds read low) was 0.95 and the normalized growth (S. cerevisiae deletion strains, locus YPL153C, strain RAD53, active compounds read low) was 0.927. The normalized growth (S. cerevisiae deletion strains, locus YPL204W, strain HRR25, active compounds read low) was 0.947, the normalized growth (S. cerevisiae deletion strains, locus YPL209C, strain IPL1, active compounds read low) was 0.985 and the normalized growth (S. cerevisiae deletion strains, locus YPL256C, strain CLN2, active compounds read low) was 0.779 (active). The normalized growth (S. cerevisiae deletion strains, locus YPR025C, strain CCL1, active compounds read low) was 0.979, the normalized growth (S. cerevisiae deletion strains, locus YPR106W, strain ISR1, active compounds read low) was 0.968 and the normalized growth (S. cerevisiae deletion strains, locus YPR111W, strain DBF20, active compounds read low) was 0.969. It also gave a normalized growth (S. cerevisiae deletion strains, strain NNK1, active compounds read low) of 0.988 and a normalized growth (S. cerevisiae deletion strains, strain TSCII, active compounds read low) of 0.99.
For `Nc1ccccc1C(=O)N/N=C\c1cccc2ccccc12`, the normalized growth [3] was 0.994, the normalized growth [4] was 0.977 and the normalized growth [1] was 1.01. The normalized growth [5] was 0.813 (active), the normalized growth [6] was 0.971 and the normalized growth [7] was 0.85 (active). For the same compound, the normalized growth [8] was 0.993, the normalized growth [2] was 0.461 (active) and the normalized growth [9] was 0.992. It also gave a normalized growth [10] of 0.994, a normalized growth [11] of 1.01 and a normalized growth [12] of 0.979. The normalized growth [13] was 0.944, the normalized growth [14] was 0.734 (active) and the normalized growth [15] was 0.991. The normalized growth [16] was 0.615 (active), the normalized growth [17] was 0.803 (active) and the normalized growth [18] was 0.831 (active). For the same compound, the normalized growth [19] was 0.989, the normalized growth [20] was 0.992 and the normalized growth [21] was 0.526 (active). For the same compound, the normalized growth [22] was 1.01, the normalized growth [23] was 0.807 (active) and the normalized growth [24] was 0.992. The normalized growth [25] was 0.875 (active), the normalized growth [26] was 0.535 (active) and the normalized growth [27] was 0.973. For the same compound, the normalized growth [28] was 0.819 (active) and the normalized growth [29] was 0.66.
Compound `O=C(N/N=C\c1c(O)ccc2ccccc12)N/N=C\c1c(O)ccc2ccccc12` has a normalized growth [3] of 0.996, a normalized growth [4] of 0.975 and a normalized growth [1] of 1.02. For the same compound, the normalized growth [5] was 0.94, the normalized growth [6] was 0.908 and the normalized growth [7] was 0.962. For the same compound, the normalized growth [8] was 1.01, the normalized growth [2] was 0.875 and the normalized growth [9] was 0.989. For the same compound, the normalized growth [10] was 0.994, the normalized growth [11] was 0.988 and the normalized growth [12] was 1.07. It also gave a normalized growth [13] of 1.01, a normalized growth [14] of 1.03 and a normalized growth [15] of 0.992. It also gave a normalized growth [16] of 0.899, a normalized growth [17] of 0.953 and a normalized growth [18] of 0.924. It also gave a normalized growth [19] of 1.02, a normalized growth [20] of 0.928 and a normalized growth [21] of 1.09. For the same compound, the normalized growth [22] was 0.951, the normalized growth [23] was 0.879 and the normalized growth [24] was 1.02. It also gave a normalized growth [25] of 0.928, a normalized growth [26] of 0.888 and a normalized growth [27] of 1.01. For the same compound, the normalized growth [28] was 0.939, the normalized growth [29] was 0.968 and the normalized growth (S. cerevisiae strains, strain wild type, active compounds read low) was 0.994.
